In the library only some 10% were active in any assay of this set; here they are far more common.
Mm-Cpn inhibitor – M. maripaludis TRiC chaperonin inhibition | purified Mm-Cpn ATPase, ADP Transcreener TR-FRET | actives 0.031% (n = 330,000) | Potency, µM (series often up to 76.9 µM), inactives show at the top dose activity, negative = inhibition, most hits filed as inhibitors; note: potency is the fitted concentration of half-maximal effect; nearly all actives have a fitted effect of over 80% in size
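Purified archaeal Mm-CPN (25nM final) preincubated 10 min at 37degC with compound, then 10uM ATP for 30 min at 37degC; ADP measured by HTRF Transcreener TR-FRET; buffer 30 mM TRIS pH 7.4, 100mM KCl, 5mM MgCl2, 1mM DTT.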
PLK1 PBD block – blocks phosphopeptide binding to human PLK1 polo-box domain; Plk1 PBD binding of FITC phosphopeptide, fluorescence polarization; actives 2.8% (n = 360,000); Potency, µM, inactives show max response, negative = inhibition, usual class: inhibitors; P53350; note: potency is the fitted concentration of half-maximal effect; series mostly up to about 57 µM; nearly all actives have a fitted effect of over 65% in size
CCT chaperon mod – changes cytosolic chaperonin activity; purified chaperonin ATPase assay, HTRF ADP detection, 30 min; activity change, % (no concentration beside the values), hits read low; actives 0.3% (n = 360,000); AID 651819; in the data active = activity change below about -30%
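TRiC at 40 or 20 nM final (batch-dependent) in 30 mM Tris pH 7.4, 100 mM KCl, 5 mM MgCl2, 1 mM DTT, with compound at single 76 uM and 10 uM ATP, 30 min at 37 deg C. ADP detected by HTRF Transcreener, 665/615 ratio.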
VDR inhibitor – vitamin D3 receptor (human) inhibition. P11473. VDR-SRC2-3 peptide fluorescence polarization, 2 h. Potency, µM, without a hit: max response, negative = inhibition, usual class: inhibitors. actives 0.93% (n = 400,000); note: potency is the fitted concentration of half-maximal effect
Target sequence (P11473 whole entry, looked up): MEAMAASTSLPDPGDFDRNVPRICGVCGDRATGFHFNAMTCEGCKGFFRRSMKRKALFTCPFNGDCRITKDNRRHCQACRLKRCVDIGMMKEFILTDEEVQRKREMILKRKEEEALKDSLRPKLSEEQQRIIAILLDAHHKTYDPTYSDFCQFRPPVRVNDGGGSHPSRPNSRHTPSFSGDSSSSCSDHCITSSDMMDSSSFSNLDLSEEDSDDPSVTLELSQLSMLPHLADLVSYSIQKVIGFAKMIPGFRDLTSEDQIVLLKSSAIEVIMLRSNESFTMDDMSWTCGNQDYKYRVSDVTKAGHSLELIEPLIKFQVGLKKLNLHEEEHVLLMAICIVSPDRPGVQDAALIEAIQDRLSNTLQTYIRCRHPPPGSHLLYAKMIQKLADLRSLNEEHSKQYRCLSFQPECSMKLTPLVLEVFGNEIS
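Fluorescence polarization assay measuring small-molecule disruption of VDR binding to the coregulator peptide SRC2-3. Compounds were pin-transferred (23 nl) into the reagent mix and incubated 2 h at room temperature before reading.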
Sfp PPTase inh – Sfp phosphopantetheinyl transferase inhibition; actives 3.5% (n = 310,000); Potency, µM, for the others: largest response in the series, negative = inhibition, actives largely listed as inhibitors; AID 1490; Biochemical Sfp PPTase activity, qHTS;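 note: the enzyme is Sfp with the accession as filed and its product quenches rhodamine fluorescence; potency is the fitted concentration of half-maximal effect; 0% = enzyme reaction without inhibitor and -100% = no enzyme wells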
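After 15 min at room temperature with compound, 15 nM Sfp received 5 uM rhodamine-CoA plus 12.5 uM BHQ-2-ybbR (50 mM Hepes pH 7.6, 10 mM MgCl2). Rate came from the fluorescence difference over 30 min, ex 525/em 598 nm.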
G9a inh – blocks human histone lysine methyltransferase G9a | Q96KQ7 | G9a H3K9 monomethylation, AlphaScreen, 2 h | Potency, µM (titrated, usually from 102 µM), inactives show at the highest dose activity, negative = inhibition, most hits filed as inhibitors | actives 8.8% (n = 350,000) | AID 504332; note: potency is the fitted concentration of half-maximal effect; nearly all actives have a fitted effect of over 75% in size
Target sequence (Q96KQ7 913-1193 limits assumed): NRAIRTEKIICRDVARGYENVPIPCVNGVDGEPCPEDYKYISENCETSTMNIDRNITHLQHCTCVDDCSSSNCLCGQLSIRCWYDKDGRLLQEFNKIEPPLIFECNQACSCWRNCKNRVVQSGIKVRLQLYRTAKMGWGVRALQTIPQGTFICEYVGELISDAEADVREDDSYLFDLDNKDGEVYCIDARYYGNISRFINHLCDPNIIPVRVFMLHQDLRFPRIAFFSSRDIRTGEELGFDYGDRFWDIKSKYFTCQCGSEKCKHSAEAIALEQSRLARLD
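G9a (20 nM) was preincubated 15 min with compound, then reacted 2 h at room temperature with 500 nM biotin-H3K9 peptide and 20 µM SAM. Monomethyl-H3K9 detected by AlphaScreen using anti-H3K9me1 antibody.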
TbPYK confirm – confirmation of Trypanosoma brucei pyruvate kinase inhibitors; actives 67% (n = 890); recombinant TbPYK, Kinase-Glo ATP luminescence; AID 720569; Potency, µM (top dose mostly 76.9 µM), inactives show at the top dose activity change, negative = inhibition, usual class: inhibitors; shares compounds with PLK1 PBD block; note: potency is the fitted concentration of half-maximal effect; nearly all actives have a fitted effect of over 70% in size
TbPYK ADP-Glo – inhibits T. brucei pyruvate kinase in orthogonal ADP-Glo assay; shares compounds with PLK1 PBD block; recombinant TbPYK, ADP-Glo luminescence, 60 min; Potency, µM (series often up to 76.9 µM), for inactives: at the top dose activity change, negative = inhibition, hits mostly inhibitors; actives 62% (n = 890); note: potency is the fitted concentration of half-maximal effect; nearly all actives have a fitted effect of over 75% in size
* = called active by the depositor; ? = inconclusive; nt = not tested or not shown; [ ] = another dose, or the depositor's remark. Unless noted, calls come from the whole dose curve; as a rule, active = well fitted curve in the direction sought with a large enough effect; inconclusive = small, poorly fitted or top-dose-only effect, or another doubt; inactive = no such curve, though single readings can be large; an effect the other way counts as inactive or inconclusive. Unless noted, % is set by controls: 0 for no effect and ±100 for the full control effect.

SMILES	Mm-Cpn inhibitor	PLK1 PBD block	CCT chaperon mod	VDR inhibitor	Sfp PPTase inh	G9a inh	TbPYK confirm	TbPYK ADP-Glo
O=C(Oc1ccc(F)cc1)c1nc(SCc2ccc(F)cc2)ncc1Cl	nt	nt	nt	5%	nt	49%[59 µM]	nt	nt
COCCN=C1NN=C(c2ccc(C)c([N+](=O)[O-])c2)CS1	0%	27µM*	0	?	-26%	10µM*	?	?
CCC(CC)C(=O)Nc1cccc(C(=O)NCc2ccco2)c1	-1%	-6%	-1	-4%	-61%	?	-8%	-15%
CC(=O)Nc1ccc(S(=O)(=O)NCCc2csc3nc(-c4ccc(Cl)cc4)nn23)cc1	nt	nt	nt	5%	nt	7%[59 µM]	nt	nt
O=C(CCc1ccc(S(=O)(=O)NCc2ccccc2)cc1)N1CCN(Cc2ccc3c(c2)OCO3)CC1	-1%	-7%	-2	-9%	1%	-19%	nt	nt
CCOC(=O)c1cccc(NC(=O)c2cnc3sc(N4CCOCC4)nn3c2=O)c1	nt	nt	nt	5%	nt	0%[59 µM]	nt	nt
CCN(CC)c1ccc2nc3ccc(N)cc3[n+](-c3ccccc3)c2c1	?	-27%	0	?	nt	-33%[0.501 µM]	?	8%
Cc1ccc(C)c(N2CCN(S(=O)(=O)c3ccc4[nH]c5c(c4c3)CCCCC5)CC2)c1	nt	nt	nt	0%	nt	-43%[59 µM]	nt	nt
Fc1cccc(Cc2c(-c3ccco3)nc3ccc(Cl)cn23)c1	nt	24µM*	1	nt	nt	nt	-28%	?
COc1cc(N=c2ssnc2Cl)cc(OC)c1OC	-1%	0.95µM*	0	?	14µM*	?	3.5µM*	6.3µM*
CC1C(=O)N2CCCc3cc(S(=O)(=O)N4CCCCC4)cc1c32 (stereo not given)	1%	-2%	-4	-19%	nt	-28%	nt	nt
CCOC(=O)c1ccc(N=c2ssnc2Cl)cc1	-1%	2.1µM*	-3	16µM*	-103%	1.8µM*	16µM*	16µM*
CCOc1ccccc1/C=N/Nc1ccccc1[N+](=O)[O-]	-1%	-3%	-1	14%	7%	?	nt	nt
Nc1nc2ccc([N+](=O)[O-])c(N)c2s1	1%	11µM*	-3	-14%	89µM*	-46%[0.0925 µM]	?	32µM*
c1ccc(Cc2nn3c(C4COc5ccccc5O4)nnc3s2)cc1 (stereo not given)	0%	21µM*	-8	-44%	14µM*	5µM*	?	?
Fc1cccc(Cc2c(-c3ccco3)nc3ccc(Br)cn23)c1	nt	24µM*	1	nt	nt	nt	?	?
O=C1C(=Cc2ccccc2O)SC(=S)N1CCCN1CCOCC1	nt	2.7µM*	1	nt	nt	nt	4µM*	3.2µM*
CC(=O)Nc1ccc(NC(=S)NC(=O)C2CCCC2)cc1	2%	-13%	0	-2%	12%	35%	nt	nt
CC(C)(C)c1nc(CN2CCOCC2)cc(CN2CCOCC2)c1O	?	4%	1	-9%	8%	-8%[12.7 µM]	nt	nt
Cc1cccc(-n2ncc(C(=O)NCc3ccc4c(c3)OCO4)c2C2CCN(C(=O)OC(C)(C)C)CC2)c1	nt	nt	nt	16%	nt	-36%[59 µM]	nt	nt
Cc1nnc(N2CCN(c3ccccc3)CC2)[nH]c1=O	0%	3µM*	2	-18%	15%	5%[12.7 µM]	3%	-3%
CC(C)(C)C1=Nn2c(nnc2-c2n[nH]c3c2CCC3)SC1	1%	24µM*	-3	?	25µM*	?	10µM*	10µM*
O=C(COc1cccc(C(F)(F)F)c1)N1CCN(c2ccc(O)cc2)CC1	0%	-2%	-2	8%	28µM*	7.9µM*	8.9µM*	?
CC(=O)Nc1c(C(=O)Nc2ccc3c(c2)OCO3)oc2ccccc12	-1%	-9%	-1	-7%	-5%	0%	nt	nt
CCN(CC)C(=O)c1sc2nc(N3CCOCC3)c3c(c2c1N)CCCC3	-1%	?	-1	-11%	45µM*	8.9µM*	7.9µM*	4.5µM*
SMILES	Mm-Cpn inhibitor	PLK1 PBD block	CCT chaperon mod	VDR inhibitor	Sfp PPTase inh	G9a inh	TbPYK confirm	TbPYK ADP-Glo
COC(=O)c1ccc2nc(-c3ccco3)c(Cc3ccccc3)n2c1	nt	?	-1	nt	nt	nt	13µM*	14µM*
N#CC1=C(N)NC(SCc2ccc(Cl)cc2)=C(C#N)C12CCCCC2	3%	-22%	-1	-9%	5%	-12%	nt	nt
COc1cccc(-c2nc(SCC(=O)Nc3ccc4c(c3)OCCO4)c(-c3ccccc3)[nH]2)c1	nt	nt	nt	4%	nt	?	nt	nt
COc1ccc(N2CSC3=C(C#N)C(c4cccc(OC)c4OC)CC(=O)N3C2)cc1 (stereo not given)	-1%	7.5µM*	-1	20µM*	3.5µM*	2µM*	1.6µM*	1.4µM*
CCOCCCNC(=O)c1cc2c(s1)-c1ccccc1SC2	-6%	27µM*	-3	?	79µM*	10µM*	10µM*	13µM*
COc1ccc(NS(=O)(=O)c2ccc(-n3cccn3)cc2)cc1OC	nt	nt	nt	-5%	nt	-3%[59 µM]	nt	nt
CC1=C/C(=C(/c2cc(C)c(O)c(Br)c2)c2ccccc2S(=O)(=O)O)C=C(Br)C1=O	?	?	-2	102%	-21%	3%[2.33 µM]	22µM*	10%
Cc1cc(N2CCOCC2)ccc1/C=C1/SC(=O)NC1=O	-1%	-11%	-2	-8%	-22%	?	?	40µM*
O=C1NC(=O)/C(=C\c2ccc(O)cc2O)S1	-1%	-26%	0	-25%	?	18µM*	28µM*	28µM*
CCc1ccccc1N1CSC2=C(C#N)C(c3ccccc3F)CC(=O)N2C1 (stereo not given)	-10%	19µM*	-1	?	1.1µM*	0.79µM*	1.1µM*	1.8µM*
Cc1ccccc1CSc1cn(CC(=O)N2CCCC2)c2ccccc12	nt	nt	nt	9%	nt	1%[59 µM]	nt	nt
CCOc1ccc(NC(=O)Cn2cc(C(=O)c3ccc(CC)cc3)c(=O)c3cc(C)ccc32)cc1	nt	nt	nt	-4%	nt	?	nt	nt
CCOC(=O)CCc1c(C)nc(SCC(=O)O)c(C#N)c1C	-1%	-20%	-2	?	79µM*	8.9µM*	2.2µM*	7.1µM*
Fc1ccc(N=c2ssnc2Cl)c(F)c1	-6%	1.7µM*	0	35µM*	14µM*	1.6µM*	28µM*	32µM*
CC(OC(=O)C1=Cc2ccccc2OC1)C(=O)NCC1CCCO1 (stereo not given)	nt	12µM*	0	?	nt	nt	-7%	-7%
CC1=CC(=O)C=CC1=Nc1ccc(N(C)C)cc1	nt	?	0	nt	nt	nt	22µM*	-16%
Cc1ccc(C)c(Cn2c3ccccc3c3cnn(CC(=O)NCc4ccccc4)c(=O)c32)c1	nt	nt	nt	17%	nt	-6%[59 µM]	nt	nt
Cc1ccc(NC2=C(NC(=O)c3ccccc3)C(=O)c3ccccc3C2=O)cc1Cl	-3%	27µM*	1	-15%	10µM*	2.2µM*	?	?
CCOC(=O)c1ccc(NC(=O)CSc2nc3ccccc3c(=O)n2CCC(=O)NC2CCCCC2)cc1	nt	nt	nt	13%	nt	0%[59 µM]	nt	nt

Screens from PubChem BioAssay.
